The full data set covers some 7,900 targets. This sample favours those with a hit. About 0.6% of all pairs of compound and target were hits.

UniProt Q8NHP8, sequence (Q8NHP8 whole entry, looked up): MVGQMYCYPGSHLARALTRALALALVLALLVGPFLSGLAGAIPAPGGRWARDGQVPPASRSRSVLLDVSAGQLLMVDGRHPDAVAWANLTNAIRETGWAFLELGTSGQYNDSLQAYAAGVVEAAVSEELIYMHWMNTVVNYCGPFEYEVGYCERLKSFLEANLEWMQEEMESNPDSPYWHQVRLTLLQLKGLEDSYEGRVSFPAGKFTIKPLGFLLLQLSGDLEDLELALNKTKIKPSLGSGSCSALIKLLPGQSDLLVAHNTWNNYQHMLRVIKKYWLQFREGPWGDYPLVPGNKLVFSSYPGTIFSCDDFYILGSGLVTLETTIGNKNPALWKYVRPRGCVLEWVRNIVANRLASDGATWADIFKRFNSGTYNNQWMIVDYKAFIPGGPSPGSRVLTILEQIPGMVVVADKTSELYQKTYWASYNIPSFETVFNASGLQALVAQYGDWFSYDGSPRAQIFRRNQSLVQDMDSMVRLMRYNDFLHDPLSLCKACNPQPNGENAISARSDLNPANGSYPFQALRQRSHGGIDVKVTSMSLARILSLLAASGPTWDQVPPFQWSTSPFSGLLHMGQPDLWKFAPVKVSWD
UniProt Q01970, sequence (Q01970 whole entry, looked up): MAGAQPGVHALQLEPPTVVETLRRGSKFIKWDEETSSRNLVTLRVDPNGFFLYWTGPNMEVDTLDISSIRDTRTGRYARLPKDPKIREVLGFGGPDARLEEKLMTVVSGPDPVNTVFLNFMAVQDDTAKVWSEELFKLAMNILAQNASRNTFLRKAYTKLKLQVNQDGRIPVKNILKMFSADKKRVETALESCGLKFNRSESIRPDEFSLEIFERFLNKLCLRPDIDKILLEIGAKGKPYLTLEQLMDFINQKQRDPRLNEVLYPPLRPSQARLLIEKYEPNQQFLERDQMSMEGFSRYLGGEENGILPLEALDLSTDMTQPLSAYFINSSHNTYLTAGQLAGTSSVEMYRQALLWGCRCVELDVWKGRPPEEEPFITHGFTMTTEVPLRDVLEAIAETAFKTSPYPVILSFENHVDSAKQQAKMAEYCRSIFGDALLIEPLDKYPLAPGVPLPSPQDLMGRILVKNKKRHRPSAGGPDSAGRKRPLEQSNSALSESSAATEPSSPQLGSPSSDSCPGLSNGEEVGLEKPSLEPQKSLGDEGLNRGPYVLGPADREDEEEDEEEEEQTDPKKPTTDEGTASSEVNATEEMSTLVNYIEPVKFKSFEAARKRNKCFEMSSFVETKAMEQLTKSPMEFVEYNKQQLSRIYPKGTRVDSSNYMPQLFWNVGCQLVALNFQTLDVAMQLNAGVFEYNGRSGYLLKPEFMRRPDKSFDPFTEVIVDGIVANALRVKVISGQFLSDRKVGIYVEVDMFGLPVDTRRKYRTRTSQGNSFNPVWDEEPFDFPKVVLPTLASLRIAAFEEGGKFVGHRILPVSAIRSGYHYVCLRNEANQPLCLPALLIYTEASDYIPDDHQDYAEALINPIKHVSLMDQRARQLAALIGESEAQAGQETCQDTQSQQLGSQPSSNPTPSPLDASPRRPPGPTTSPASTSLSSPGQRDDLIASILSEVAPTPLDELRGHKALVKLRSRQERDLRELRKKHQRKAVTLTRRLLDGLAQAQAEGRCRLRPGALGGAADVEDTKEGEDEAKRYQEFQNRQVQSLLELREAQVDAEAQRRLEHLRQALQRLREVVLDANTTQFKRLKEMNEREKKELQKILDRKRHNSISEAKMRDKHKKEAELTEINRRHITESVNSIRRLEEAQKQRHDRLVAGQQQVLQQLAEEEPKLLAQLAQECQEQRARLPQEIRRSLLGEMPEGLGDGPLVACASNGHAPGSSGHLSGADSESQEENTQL
UniProt Q9BRX2, sequence (Q9BRX2 whole entry, looked up): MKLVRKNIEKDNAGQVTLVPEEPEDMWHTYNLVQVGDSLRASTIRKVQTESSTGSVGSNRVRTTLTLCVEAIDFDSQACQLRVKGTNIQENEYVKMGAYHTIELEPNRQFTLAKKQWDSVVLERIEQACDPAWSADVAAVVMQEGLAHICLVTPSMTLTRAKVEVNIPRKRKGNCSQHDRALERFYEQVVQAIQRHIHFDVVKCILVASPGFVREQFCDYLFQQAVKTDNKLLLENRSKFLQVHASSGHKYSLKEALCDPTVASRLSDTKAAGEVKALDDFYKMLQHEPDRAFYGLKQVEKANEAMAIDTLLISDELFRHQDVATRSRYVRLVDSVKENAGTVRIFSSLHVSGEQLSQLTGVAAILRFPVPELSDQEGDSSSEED
UniProt Q5H8A4, sequence (Q5H8A4 whole entry, looked up): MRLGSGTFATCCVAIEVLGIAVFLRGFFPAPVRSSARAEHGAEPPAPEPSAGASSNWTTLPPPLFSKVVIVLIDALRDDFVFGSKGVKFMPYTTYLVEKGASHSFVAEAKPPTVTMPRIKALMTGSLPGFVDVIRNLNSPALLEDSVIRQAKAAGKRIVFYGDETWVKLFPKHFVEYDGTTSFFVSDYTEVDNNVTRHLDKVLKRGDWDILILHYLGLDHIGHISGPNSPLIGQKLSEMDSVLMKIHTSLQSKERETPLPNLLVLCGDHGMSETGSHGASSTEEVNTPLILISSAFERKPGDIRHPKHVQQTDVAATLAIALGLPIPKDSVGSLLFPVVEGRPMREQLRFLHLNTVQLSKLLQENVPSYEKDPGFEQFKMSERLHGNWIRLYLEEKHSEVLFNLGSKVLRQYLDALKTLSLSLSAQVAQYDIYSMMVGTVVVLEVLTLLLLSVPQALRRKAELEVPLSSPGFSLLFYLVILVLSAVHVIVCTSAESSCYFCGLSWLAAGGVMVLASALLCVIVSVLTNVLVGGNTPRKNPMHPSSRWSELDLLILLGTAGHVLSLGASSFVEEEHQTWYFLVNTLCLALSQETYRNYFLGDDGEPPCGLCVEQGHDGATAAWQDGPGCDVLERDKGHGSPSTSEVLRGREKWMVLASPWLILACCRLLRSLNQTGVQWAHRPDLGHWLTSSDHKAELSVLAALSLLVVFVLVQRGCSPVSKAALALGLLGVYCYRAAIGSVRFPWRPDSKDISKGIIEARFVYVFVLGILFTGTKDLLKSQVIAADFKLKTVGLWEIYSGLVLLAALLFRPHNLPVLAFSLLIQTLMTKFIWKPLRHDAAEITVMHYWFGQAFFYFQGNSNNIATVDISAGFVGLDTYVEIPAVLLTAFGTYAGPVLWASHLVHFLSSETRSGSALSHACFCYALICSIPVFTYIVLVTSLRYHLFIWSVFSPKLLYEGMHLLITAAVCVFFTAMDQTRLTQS
UniProt Q14671, sequence (Q14671 whole entry, looked up): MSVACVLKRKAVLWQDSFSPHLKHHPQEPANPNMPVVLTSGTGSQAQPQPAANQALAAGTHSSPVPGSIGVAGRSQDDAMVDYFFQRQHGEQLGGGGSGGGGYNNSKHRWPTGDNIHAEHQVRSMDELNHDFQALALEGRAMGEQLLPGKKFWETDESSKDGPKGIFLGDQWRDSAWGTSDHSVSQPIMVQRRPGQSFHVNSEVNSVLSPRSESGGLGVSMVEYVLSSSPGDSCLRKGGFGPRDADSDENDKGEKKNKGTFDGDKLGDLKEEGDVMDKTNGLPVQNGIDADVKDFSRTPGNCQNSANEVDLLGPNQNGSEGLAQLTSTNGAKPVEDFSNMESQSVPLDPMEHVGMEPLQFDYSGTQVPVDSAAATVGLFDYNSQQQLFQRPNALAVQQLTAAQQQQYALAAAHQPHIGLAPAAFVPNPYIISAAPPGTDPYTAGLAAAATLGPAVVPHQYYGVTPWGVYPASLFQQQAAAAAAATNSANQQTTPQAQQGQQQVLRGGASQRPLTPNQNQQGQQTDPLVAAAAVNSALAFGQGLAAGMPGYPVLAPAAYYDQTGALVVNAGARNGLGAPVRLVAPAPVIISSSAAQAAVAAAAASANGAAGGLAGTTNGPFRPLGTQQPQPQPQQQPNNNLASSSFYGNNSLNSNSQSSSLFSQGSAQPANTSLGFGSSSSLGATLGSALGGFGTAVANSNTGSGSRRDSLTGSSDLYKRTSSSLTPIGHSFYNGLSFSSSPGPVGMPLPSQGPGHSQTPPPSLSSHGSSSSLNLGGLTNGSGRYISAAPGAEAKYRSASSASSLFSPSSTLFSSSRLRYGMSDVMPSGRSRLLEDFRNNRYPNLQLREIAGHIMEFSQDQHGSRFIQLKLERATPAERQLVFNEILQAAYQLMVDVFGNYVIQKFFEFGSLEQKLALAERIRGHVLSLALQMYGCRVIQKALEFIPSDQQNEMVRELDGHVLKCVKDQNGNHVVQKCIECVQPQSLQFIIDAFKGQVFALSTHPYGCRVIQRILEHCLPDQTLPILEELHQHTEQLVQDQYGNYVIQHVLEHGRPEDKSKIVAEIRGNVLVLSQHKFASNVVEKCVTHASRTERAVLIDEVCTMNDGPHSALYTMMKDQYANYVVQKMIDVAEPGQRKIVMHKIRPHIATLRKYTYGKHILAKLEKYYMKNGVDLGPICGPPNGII
UniProt O60678, sequence (O60678 whole entry, looked up): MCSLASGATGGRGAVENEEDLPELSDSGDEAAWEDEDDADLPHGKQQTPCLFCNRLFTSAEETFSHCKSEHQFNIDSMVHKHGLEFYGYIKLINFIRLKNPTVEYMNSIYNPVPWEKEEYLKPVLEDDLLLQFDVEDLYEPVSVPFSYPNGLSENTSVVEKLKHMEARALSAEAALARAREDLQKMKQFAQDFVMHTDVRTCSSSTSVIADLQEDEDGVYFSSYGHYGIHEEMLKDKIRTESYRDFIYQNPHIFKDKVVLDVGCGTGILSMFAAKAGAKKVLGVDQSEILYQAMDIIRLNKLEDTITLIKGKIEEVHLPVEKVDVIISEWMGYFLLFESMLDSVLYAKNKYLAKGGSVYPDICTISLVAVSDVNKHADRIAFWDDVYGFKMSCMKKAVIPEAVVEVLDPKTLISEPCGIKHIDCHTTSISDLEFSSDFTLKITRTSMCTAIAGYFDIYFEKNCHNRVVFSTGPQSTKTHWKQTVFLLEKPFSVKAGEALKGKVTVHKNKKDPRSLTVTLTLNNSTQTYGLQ

Compound in this test: c1cn2cc(-c3ccc4cn[nH]c4c3)nc(Nc3ccc(N4CCOCC4)cc3)c2n1 [entospletinib]
Kind of test: log2 fold change, soluble protein after heating vs DMSO (PISA); higher = thermal stabilisation; K562 cells, 10 uM, 30 min; active = over 0.2 and 3.5 SD of the protein, either way, in both replicates (recomputed). The procedure, abridged:
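K562 cells at 2×10^6 cells/mL were exposed to 10 μM compound for 30 min, then aliquots were heated for 3 min across 48°C-58°C, pooled, and extracted in PBS containing 0.5% NP-40 at 4°C. The supernatant after 21,000xg for 90 min was taken as soluble protein and measured by TMTpro 16plex LC-MS/MS with channel sums equalised. Thermal stability is reported relative to control samples, with values from duplicates. Fold changes are given on a log2 scale.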
Consider PUM1 isoform 3 (UniProt Q14671), for which the log2 fold change is 0.045 (inactive).
Regarding POTEI (UniProt P0CG38), the log2 fold change was -0.074 (inactive).
In the case of PCGF2 (UniProt P35227) it was 0 (inactive).
In the case of PSMA3 (UniProt H0YJ03) it was -0.059 (inactive); in that of PI4K2A (UniProt Q9BTU6), -0.011 (inactive).
In the case of PIGG (UniProt Q5H8A4) it was -0.034 (inactive).
Consider PDE12 (UniProt Q6L8Q7), for which the log2 fold change was -0.033 (inactive).
As for PRMT3 (UniProt O60678), the log2 fold change is -0.036 (inactive).
Under PELO (UniProt Q9BRX2) stands 0.05 (inactive).
With PLCB3 (UniProt Q01970), the log2 fold change is 0.028 (inactive).
For PDE2A (UniProt O00408), the log2 fold change is 0.015 (inactive).
Under PRKAB2 (UniProt O43741) stands -0.12 (inactive).
In the case of PML (UniProt P29590) it was 0.073 (inactive).
As to PLBD2 (UniProt Q8NHP8), the log2 fold change was -0.038 (inactive).
Take POLR2K (UniProt P53803): the log2 fold change is 0.24 (inactive).

Source of the values: the supplement of paper PMC10849652.
